Consider 51 molecules from PubChem BioAssay AID504834 (National Center for Advancing Translational Sciences (NCATS), 2011).

“And” between values parts separate entries of the source, which are not always exact repeats. Equal entries are not always repeated. About 22,000 (6.9%) of roughly 320,000 compounds were called active. Roughly 27% stayed inconclusive and do not appear here. For the sample, actives were picked, then their nearest neighbours and some compounds at random. Unmarked numbers belong to inactive results. The call rests on the fitted dose curve; in most records, active means well fitted inhibition curve with a large enough effect; inconclusive means small, poorly fitted or top-dose-only effect, or another doubt; inactive means no such curve, though single readings can be large or run the other way.
On the % scale 0 is the no-effect control and ±100 the full control effect; potency means the concentration at half of the fitted maximal effect.

The assay can be described thus: Primary qHTS for delayed death inhibitors of the malarial parasite plastid, 96 hour incubation. Particulars: P. falciparum luciferase reporter growth; series mostly up to 28.7 µM; activity change, negative = inhibition: at the top concentration. In a few lines: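 Two parasite generations (96 h, 37 C, 5% CO2) of compound exposure in infected erythrocytes (0.05% parasitemia, 2% hematocrit). Luciferase-reporter P. falciparum; decreased luminescence indicates inhibited growth, aimed at apicoplast-acting delayed death.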
In general terms: qHTS replaces the single test concentration by a dilution series.
Turning to `CC(C)CCN1CCN(Cc2ccc(C(F)(F)F)cc2)CC1CCO` (stereo unspecified), the “activity change, negative = inhibition” value is -3.68%.
In the case of `Cc1cccc(C(=O)NC(=S)N(C)C2CCCCC2)c1`, the “activity change, negative = inhibition” value is -85.4%.
For `CN(C)C(=O)COC(=O)c1cccc(S(=O)(=O)N2CC3(C)CC2CC(C)(C)C3)c1` (stereo unspecified), the “activity change, negative = inhibition” value is -7.05%.
On to `O=C(CSc1nccc(=O)[nH]1)Nc1ccc(N2CCOCC2)c(Cl)c1`, for which the “activity change, negative = inhibition” value was -26.5%.
Still for that read-out and setting: to `Cc1c(Br)c([N+](=O)[O-])nn1CC(=O)Nc1sc2c(c1C(=O)OC(C)C)CCC(C)C2` (stereo unspecified) belongs 412%.
With `CCn1c(-c2ccncc2)n[nH]c1=S`, the “activity change, negative = inhibition” value was 19.2%.
On the same count and under the same terms, to `COc1ccc(S(=O)(=O)N(CC(=O)N/N=C/c2ccc(C(=O)O)cc2)Cc2ccccc2)cc1OC` belongs 32.2%; to `CCOC(=O)C1CCN(Cc2ccc(-c3ccccc3)cc2)CC1`, -21.5%; to `COc1ccc(CNC(=O)C2CC(c3ccc(C(F)(F)F)cc3)=NO2)cc1` (stereo unspecified), 61.6%.
With `COc1ccc(N2CCN(CCNC(=O)Nc3cc(Cl)ccc3Cl)CC2)cc1`, the Potency was 5.22 µM (active).
In the case of `Cc1ccc(C(=O)NCC(=O)OCC(=O)NC2CCCCCCC2)cc1`, the “activity change, negative = inhibition” value is 30.3%.
On to `O=C(c1ccc2nc(N3CCOCC3)sc2c1)N1CCN(c2ccc(Cl)cc2)CC1`, for which the “activity change, negative = inhibition” value was 33.2%.
Same read-out and setting: to `COc1ccc(C[C@H](C(=O)O)N2C(=O)c3ccc(C(=O)O)cc3C2=O)cc1` belongs -1.42%.
Consider `Oc1c(Cl)cc(Cl)c(Cl)c1Cc1c(O)c(Cl)cc(Cl)c1Cl`, for which the Potency was 12 µM (active) and 9.28 µM (active).
As to `CSc1ncccc1C(=O)NCc1ccccc1Cl`, the “activity change, negative = inhibition” value was 18%.
For `Cc1cc(N2CCN(c3ccccc3)CC2)nc(N2CCOCC2)n1`, the “activity change, negative = inhibition” value was -12%.
Still for that read-out and setting: then `CCOc1ccc2[nH]c3nc(SCC(=O)NC4CCCC4)nnc3c2c1`, with 58.3%; and `O=C(/C=C/c1ccc2c(c1)OCCO2)c1ccc(O)cc1`, with 144%; and `COc1ccc(/C=C/C(=O)N2CCCC2)cc1OC`, with 0%.
For `COc1ccc(C)cc1-n1nnnc1SCC(=O)c1cc(C)n(Cc2ccco2)c1C`, the Potency is 10.4 µM (active).
Regarding `O=C(Nc1ccc(Br)cc1)C1CCC(=O)N1Cc1ccccc1Cl` (stereo unspecified), the Potency was 10.4 µM (active).
With `CCOc1cc(C2C(C(=O)OC(C)C)=C(C)NC3=C2C(=O)CCC3)cc([N+](=O)[O-])c1O` (stereo unspecified), the “activity change, negative = inhibition” value was 16.6%.
Same read-out and setting: then `COc1ccc([C@H]2CC(=O)C=C(/C=C/c3ccc(Cl)cc3)C2)cc1`, with 37.3%.
Same read-out and setting: then `CCOC(=O)c1ccc(S(=O)(=O)N(CCO)Cc2cc3cc(OC)c(OC)cc3[nH]c2=O)cc1`, with -9.56%.
On the same count and under the same terms, to `Cc1cccc(C)c1NC(=S)N1CCCCCC1` belongs 20.3%.
Consider `CC(C)OCC(O)CN1CCN(C(c2ccccc2)c2ccccc2)CC1` (stereo unspecified), for which the “activity change, negative = inhibition” value was -7.62%.
Take `C=CCc1cc(C)ccc1OCCCn1ccnc1`: the Potency was 11.7 µM (active).
For `Cn1cnnc1SCc1nnc(-c2ccccc2Br)o1`, the “activity change, negative = inhibition” value was 22.1%.
The same measure, in the same setting: then `O=C(NC1CCN(S(=O)(=O)c2ccc(F)cc2)CC1)c1ccccc1`, with 12%.
On the same count and under the same terms, to `COc1ccc(Cl)cc1S(=O)(=O)N1CCC(O)(c2ccc(Cl)cc2)CC1` belongs -2.43%.
Consider `C#CCOCCOCCOCCNc1nc(N2CCN(C(=O)Cn3cc(CCCCN)nn3)CC2)nc(N2CCN(C(=O)[C@H](CCCCN)n3cc(CCC(=O)O)nn3)CC2)n1`, for which the “activity change, negative = inhibition” value was -25.7%.
As for `O=C(c1ccccc1)c1ccc(OCC(O)CN2CCCC2)cc1` (stereo unspecified), the “activity change, negative = inhibition” value was -1.41%.
Same read-out and setting: then `O=C(CNC(=O)c1cccs1)N/N=C/c1cccc(Br)c1`, with 38.7%; and `Cc1occc(=O)c1OCc1ccc(F)cc1`, with 34.4%; and `Oc1ccccc1-c1cc(-c2ccc(Cl)cc2)n[nH]1`, with -48.6%.
The same measure, in the same setting: then `COc1ccc(NS(=O)(=O)c2ccc(F)cc2F)cn1`, with 36%; and `O=C(NC1Cc2ccccc2C1)c1cc(COc2cccc(C(F)(F)F)c2)on1`, with -18.1%.
`COc1ccc(C2CC(c3cccs3)=NN2C(=O)CSc2nnc(N)s2)cc1OC` (stereo unspecified): the Potency is 10.4 µM (active).
Consider `FC(F)(F)c1cccc(-c2nc(COc3ccc(Cl)cc3Cl)no2)c1`, for which the “activity change, negative = inhibition” value was -2.32%.
For the molecule `c1ccc(CCC2=NCCn3cccc32)cc1`, the Potency was 14.7 µM (active).
Take `CCc1nnc(NC(=O)/C=C/c2ccc(C)o2)s1`: the Potency was 10.4 µM (active).
On to `COc1ccc(N2CCC(N3CCN(C)C(CCO)C3)CC2)cc1` (stereo unspecified), for which the Potency is 14.7 µM (active).
For `Cc1ccc(C(=O)N/C(=C\c2ccco2)C(=O)NC2CCS(=O)(=O)C2)cc1` (stereo unspecified), the “activity change, negative = inhibition” value is 38.1%.
The same measure, in the same setting: to `O=C(CCn1c(SCC(=O)c2ccccc2)nc2ccccc2c1=O)NCc1ccc(F)cc1` belongs 0%; to `Cc1ccc(NC(=O)CCCNC(=O)c2ccc(Cl)cc2)cc1S(=O)(=O)N1CCOCC1`, -23.3%.
Still for that read-out and setting: to `Cc1nccn1CCCNC(=O)CC1C(=O)NCCN1Cc1ccc(Cl)c(F)c1` (stereo unspecified) belongs 2.21%.
Still for that read-out and setting: then `O=C(O)C1=C[C@H](c2cccs2)C[C@H](OCCCCO)O1`, with 40.2%.
For the molecule `Cc1cc(/C=C2/SC(=O)N(CC(=O)N3CCCC3)C2=O)c(C)n1C`, the “activity change, negative = inhibition” value was 0.761%.
Turning to `O=C(Nc1ccccc1F)c1ccc(S(=O)(=O)N2CCCCCC2)cc1`, the “activity change, negative = inhibition” value is 1.93%.
On the same count and under the same terms, to `COc1ccc(Nc2ccc([N+](=O)[O-])cn2)cn1` belongs 5.89%; to `CCOc1ccccc1NC(=O)C1CCC(CNc2c(N3CCOCC3)c(=O)c2=O)CC1` (stereo unspecified), -10.4%.
